Compounds without any hit were thinned out: in the full panel of roughly 79,000, 15% have a hit. Activity calls are given as the source filed them. No stated cut-off is given here; in the data, active means growth inhibition above about 70%; inactive means the rest.
Legend:
[1] = NCI Yeast Anticancer Drug Screen. Data for the rad50 strain (AID 155);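 further: 0% = growth of vehicle-only cultures of the same strain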; conditions: S. cerevisiae rad50 strain growth inhibition; at 50.0 µM; hits give high values
In short: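 A DNA repair-deficient yeast mutant serves as the test organism; compound-induced growth inhibition is calculated against vehicle-treated cells.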

[2] = NCI Yeast Anticancer Drug Screen. Data for the mec2-1 strain (AID 157); conditions: S. cerevisiae mec2-1 strain, at 50.0 µM, hits give high values
In short: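 Strain: mec2-1 (DNA repair/cell cycle alteration). Compound exposure, then growth measured; inhibition expressed relative to vehicle.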

[3] = NCI Yeast Anticancer Drug Screen. Data for the sgs1 mgt1 strain (AID 161);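 further: 0% = growth of cultures given vehicle only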; conditions: S. cerevisiae sgs1 mgt1 strain, at 50.0 µM, hits give high values
In short: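 Genetically altered yeast, compound exposure, growth inhibition relative to vehicle.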

[4] = NCI Yeast Anticancer Drug Screen. Data for the cln2 rad14 strain (AID 165);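 further: 0% = growth equal to vehicle treated cultures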; conditions: S. cerevisiae cln2 rad14 strain, at 50.0 µM, hits give high values
In short: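 Compounds are applied to the cln2 rad14 yeast strain, and growth is then compared with that of vehicle-treated cultures to give inhibition.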

[5] = NCI Yeast Anticancer Drug Screen. Data for the bub3 strain (AID 167); conditions: S. cerevisiae bub3 mutant strain, at 50.0 µM, hits give high values
In short: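 Inhibition values come from growth of compound-treated mutant yeast normalised to vehicle-treated controls.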

[6] = NCI Yeast Anticancer Drug Screen. Data for the mlh1 rad18 strain (AID 175); conditions: S. cerevisiae mlh1 rad18 strain growth inhibition; at 50.0 µM; hits give high values
In short: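 Read-out is yeast growth inhibition, calculated against vehicle-only controls. The compound was applied to a strain engineered with DNA damage repair alterations.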

Measured: growth inhibition

O=c1cc(O)c1=O
inactive: [1] 23.2% | [2] 18% | [3] -6.05% | [4] 14.9% | [5] 16.8% | [6] 31.9%

O=C(Nc1cccc(F)c1)c1c(O)[nH]c(=S)[nH]c1=O
inactive: [1] 26.1% | [2] 14.3% | [3] 38.4% | [4] 10.9% | [5] 21.3% | [6] 40.2%

CCCCOCN(COCCCC)C(C)Cc1ccccc1 (stereo not drawn)
inactive: [1] 11.7% | [2] -3.3% | [3] -12.5% | [4] 11.1% | [5] -2.25% | [6] -21.8%

CCOP(=O)(OCC)/C(C#N)=C/c1cn(C)cn1
inactive: [1] -3.35% | [2] 1.95% | [3] -5.95% | [4] -16.1% | [5] -4.65% | [6] -21.8%

c1ccc2c(c1)Nc1ccccc1S2
inactive: [1] 41% | [2] 10.1% | [3] 17.9% | [4] 28.4% | [5] 28.5% | [6] 34.2%

c1ccc(N2CCN(Cc3c[nH]c4ccccc34)CC2)cc1
inactive: [1] 7.9% | [2] 1.9% | [3] 7.55% | [4] -26.6% | [5] 0.85% | [6] -9.6%

CC1(C)N=C(N)N=C(N)N1c1ccc(CCc2ccc(Cl)c(S(=O)(=O)F)c2)c(Cl)c1
active: [1] 99.3% | [2] 99.5% | [3] 99.3% | [4] 93.8% | [5] 98.3% | [6] 99.7%

NNC(=S)NN
inactive: [1] 4.95% | [2] 4.3% | [3] 1.7% | [4] -15.4% | [5] -2.6% | [6] 35.6%

C[C@]12CCC(O)CC1=CC[C@@H]1[C@@H]2CC[C@]2(C)C(O)[C@H](n3ccnc3)C[C@@H]12 (stereo partly drawn)
inactive: [1] 30.1% | [2] 33.6% | [3] -6.05% | [4] 25.1% | [5] -11.7% | [6] -13.4%

CCC[CH2][Sn]1([CH2]CCC)[O]C(=O)CN=C(C)c2ccccc2[O]1
inactive: [1] 0.1% | [2] 9.85% | [3] 4% | [4] 45.5% | [5] 9.8% | [6] 3.45%

N#CN1CC(C(=O)N2CCCCC2)C=C2c3cccc4[nH]cc(c34)CC21 (stereo not drawn)
inactive: [1] 9.5% | [2] -10.8% | [3] 34.5% | [4] 0.05% | [5] 8.95% | [6] 10.9%

NC1(P(=O)(O)O)CCCCC1
inactive: [1] 2.5% | [2] -3% | [3] -22.4% | [4] -52% | [5] -31.6% | [6] -10.5%

Cc1cccc(C(=O)[O][Pb]([CH3])([CH3])[CH3])c1
inactive: [1] 16.1% | [2] -53.7% | [3] 21% | [4] -20% | [5] -9.65% | [6] 36.2%

CC[P+](C#Cc1ccccc1)(c1ccccc1)c1ccccc1
active: [1] 85.8% | [2] 88.9% | [3] 89% | [4] 87.2% | [5] 87.4% | [6] 87.5%

CC1([N+](=O)[O-])COP(=O)(OP2(=O)OCC(C)([N+](=O)[O-])CO2)OC1 (stereo not drawn)
inactive: [1] 29.8% | [2] 10.2% | [3] 28.9% | [4] 26.6% | [5] 3.85% | [6] 20%

O=[N+]([O-])c1ccc(/C=C/C=C\c2ccc(S(=O)(=O)F)cc2Cl)cc1
inactive: [1] 2.55% | [2] 25.2% | [3] 16% | [4] 1.85% | [5] 10.2% | [6] 16.3%

CC12OCCN1CCO2
inactive: [1] 10.9% | [2] -3.25% | [3] 11.8% | [4] 5.45% | [5] 12.8% | [6] 4%

CCOP(O)(=S)OCC.[Yb]
inactive: [1] 22.4% | [2] -2.45% | [3] -1.1% | [4] -22.7% | [5] -1.35% | [6] -7.4%

Cc1nc2cccc(F)c2c(=O)n1-c1nnc(C2CC2)s1
inactive: [1] -28.6% | [2] -23.5% | [3] -20.2% | [4] 13.5% | [5] -41.2% | [6] -9.05%

COP(=O)(OC)C(=O)c1ccc(C)cc1
inactive: [1] 14.7% | [2] -6.05% | [3] 1.55% | [4] -36.8% | [5] 15.9% | [6] -7%

O=C(NC(Cc1ccccc1)C(=O)N(CCCl)CCCl)c1ccccc1 (stereo not drawn)
inactive: [1] -5.15% | [2] -17.5% | [3] 16.7% | [4] 4.1% | [5] -13.7% | [6] 23.4%

CN(Cc1cnc2nc(N)nc(N)c2n1)c1ccc(C(=O)NC(CCC(=O)NC(CC(P(=O)(O)O)P(=O)(O)O)C(=O)O)C(=O)O)cc1 (stereo not drawn)
inactive: [1] -19.6% | [2] -14.6% | [3] -8.05% | [4] 16.6% | [5] 5.75% | [6] -21.9%

COc1cc(CC(N)Cc2c[nH]c3ccccc23)cc(OC)c1OC (stereo not drawn)
inactive: [1] -5.2% | [2] -5.8% | [3] -4.85% | [4] 24.6% | [5] -25.3% | [6] -3.35%

COc1ccc(C2=CC3=CCC4C(CCC5(C)C(O)CCC45)C3(C)CC2)s1 (stereo not drawn)
inactive: [1] 19.2% | [2] 11.7% | [3] 29.6% | [4] -0.6% | [5] -0.1% | [6] 26.1%

CNC(Cc1ccccc1)c1ccc(OC)cc1 (stereo not drawn)
inactive: [1] 27.1% | [2] 17.2% | [3] 32.3% | [4] 5.75% | [5] 34.6% | [6] 35.6%

[Fe+5].[O-][Cl+3]([O-])([O-])O.[O-]c1ccccc1C=NCCN1CC1.[O-]c1ccccc1C=NCCN1CC1
inactive: [1] 1.8% | [2] 16% | [3] 30.1% | [4] 0.3% | [5] 37% | [6] 22.2%

CCN1C(=O)C(=Cc2ccc(-c3ccccc3)cc2)C(=O)N(CC)C1=S
inactive: [1] 32.4% | [2] -5.5% | [3] 23.1% | [4] 16.9% | [5] 15.4% | [6] 20.4%

CNCC(=O)c1ccc(O)c(O)c1
inactive: [1] 2.4% | [2] -10.1% | [3] -30.6% | [4] -9.35% | [5] -38.9% | [6] -6.75%

O=Cc1ccccc1O.[Pr]
inactive: [1] 29.1% | [2] -24.4% | [3] 37% | [4] 8.4% | [5] 24.4% | [6] 28.6%

NNc1cccc2c1CCC(N)C2 (stereo not drawn)
inactive: [1] -0.35% | [2] 21.7% | [3] 6.35% | [4] -11.4% | [5] 5% | [6] 9.65%

CCOP(=O)(OCC)Oc1ccc([N+](=O)[O-])c(CC)c1
inactive: [1] -2.55% | [2] -3.55% | [3] -0.3% | [4] 3.5% | [5] 18.5% | [6] -8.25%

COc1cccc2c1C(=O)c1c(O)c3c(c(O)c1C2=O)CC(O)(C(=O)CO)CC3OC1CC(N2CCOCC2C#N)C(O)C(C)O1 (stereo not drawn)
active: [1] 86.7% | [2] 90.2% | [3] 88.9% | [4] 86.5% | [5] 88.2% | [6] 89.8%

C/C=C(\CC)C1(C(C)C)C(=O)NC(=O)NC1=O
inactive: [1] 12.2% | [2] -1.35% | [3] -6.3% | [4] -33.9% | [5] 2% | [6] 10.4%

CCCCN1C(=O)C(=C/C=C/C=C2\Oc3ccccc3N2CCCS(=O)(=O)O)C(=O)N(CCCC)C1=S
inactive: [1] 18% | [2] 2.9% | [3] 3.75% | [4] 15.7% | [5] -3.9% | [6] 27%

O=C(CCl)N(CCO)CCO
inactive: [1] -0.85% | [2] 1.5% | [3] -2.4% | [4] -30.7% | [5] 6.3% | [6] 0.95%

CC(C)c1ccc(-n2c(=S)[nH]c3ccccc3c2=O)cc1
inactive: [1] -16.3% | [2] -7% | [3] -13.8% | [4] -25% | [5] -5.7% | [6] 13.8%

CCc1ccc(OP(=O)(Oc2cc(C)cc(C)c2)Oc2cc(C)cc(C)c2)cc1
inactive: [1] -27.9% | [2] -12.9% | [3] -16.1% | [4] 3.45% | [5] 1.55% | [6] -15.9%

CC(C)[N+](C)(CCC(C(=O)N(C)C)(c1ccccc1)c1ccccc1)C(C)C
inactive: [1] 18.6% | [2] -1.55% | [3] 4.7% | [4] 13.3% | [5] -16% | [6] 24.4%
